Assay results reported in PubChem BioAssay.
Calls of active or inactive are those of the source. Cut-off read from the data, not from the text of the source, unless noted: active = inhibition above about 80%; inactive = the rest.

Legend:
[1] = growth inhibition, single agent or in combination, cell-based, chromothripsis tumors, cisplatin or BGB combos (AID 1671449); settings: LFS_MB_P medulloblastoma cells;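 note: cells exposed for 96 hours; 0% = vehicle DMSO and 100% = killing by high DMSO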
[2] = growth inhibition, single agent and combos, cell-based, chromothripsis tumors, cisplatin or BGB combos (AID 1671450); settings: HDN33 neuroblastoma cells, stronger effect = higher value;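 note: cells exposed to compound for four days; 0% = vehicle DMSO and 100% = cell killing by high DMSO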
[3] = growth inhibition, single agents and combos, ICB984, cell-based, cisplatin or BGB combos, synergistic combos for chromothripsis tumors (AID 1671451; call rule not given here;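 note: cells exposed for 96 hours before readout; 0% = vehicle DMSO and 100% = killing by high DMSO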); settings: ICB984 medulloblastoma cells, drug combinations, stronger effect = higher value
[4] = growth inhibition, single agents and combos, LFS_MB_1R, cell-based, cisplatin or BGB combos, synergistic combos for chromothripsis tumors (AID 1671452); settings: LFS_MB_1R medulloblastoma cells, stronger effect = higher value;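 note: cells exposed for 96 hours before readout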
[5] = growth inhibition, single agents and combos, HTB85, cell-based, BGB or cisplatin IC20 combos, synergistic combos for chromothripsis tumors (AID 1671453); settings: HTB85 osteosarcoma cells, drug combinations, stronger effect = higher value;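 note: cells exposed for 96 hours before readout; 0% = vehicle DMSO and 100% = high DMSO killing control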
[6] = growth inhibition, single agents and combos, CRL2098, cell-based, BGB or cisplatin IC20 combos, synergistic combos for chromothripsis tumors (AID 1671454); settings: CRL2098 osteosarcoma cells, drug combinations, stronger effect = higher value;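 note: cells exposed for 96 h before readout; 0% = vehicle DMSO and 100% = killing by high DMSO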
[7] = growth inhibition, single agents and combos, HD-MB03, cell-based, BGB or cisplatin IC20 combos, synergistic combos for chromothripsis tumors (AID 1671455; in the data active = inhibition above about 83%;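 note: 0% = vehicle DMSO and 100% = high DMSO as cytotoxic control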); settings: HD-MB03 medulloblastoma cells, stronger effect = higher value
[8] = growth inhibition, single agents and combos, UWB1.289, cell-based, BGB or cisplatin combos, synergistic combos for chromothripsis tumors (AID 1671456); settings: UWB1.289 ovarian carcinoma cells, stronger effect = higher value;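 note: cells exposed to compound for four days; 0% = vehicle DMSO and 100% = killing by high DMSO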
[9] = growth inhibition, single agents and combos, LFS_MB_2R, cell-based, cisplatin combos, synergistic combos for chromothripsis tumors (AID 1671457); settings: LFS_MB_2R medulloblastoma cells, stronger effect = higher value;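 note: cells exposed to compound for four days before readout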
[10] = growth inhibition, MDA-MB-436, cell-based, BGB or cisplatin combos, synergistic combos for chromothripsis tumors (AID 1671458; call rule not given here;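 note: cells exposed for 96 hours; 0% = vehicle DMSO and 100% = killing by high DMSO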); settings: MDA-MB-436 breast carcinoma growth inhibition, drug combinations, stronger effect = higher value
[11] = UWB1.289_BRCA1 ovarian cancer growth, cell-based, BGB or cisplatin combinations (AID 1671459); settings: UWB1.289 BRCA1 ovarian carcinoma, drug combinations, stronger effect = higher value
[12] = drug combination toxicity in non-malignant astrocytes – cell-based, BGB or cisplatin IC20 combos, cytotoxicity control for chromothriptic childhood tumor combination screen (AID 1671460); settings: Human astrocytes, viability inhibition, drug combinations, at 0.5 µM, stronger effect = higher value;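 note: cells exposed to compounds for 96 hours before viability readout; 0% = vehicle and 100% = killing control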
[13] = BT084 cell growth, single and combined drugs, ICGC_MB145, cisplatin and BGB IC40 combos (AID 1671461); settings: BT084 medulloblastoma cells, drug combinations, stronger effect = higher value;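 note: cells exposed to drugs for 96 hours; 0% = vehicle DMSO and 100% = high DMSO full killing control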
[14] = RCMB18 cell growth, single agent and combined, cisplatin and BGB IC40 combos (AID 1671462); settings: RCMB18 medulloblastoma cells, stronger effect = higher value;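 note: cells exposed to compound for four days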
[15] = CRL1545 cell growth, single agent and combined, cisplatin and BGB IC20 combos (AID 1671464); settings: CRL1545 osteosarcoma cells, stronger effect = higher value;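 note: cells exposed to compound for 96 hours before readout; 0% = vehicle DMSO and 100% = high DMSO killing control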
[16] = measured here: combination with BGB IC40, at 0.05 µM
[17] = measured here: with BGB IC20 combination, at 0.5 µM
[18] = measured here: with cisplatin IC20 combination, at 0.5 µM
[19] = measured here: combination with cisplatin, at 0.5 µM
[20] = measured here: combination with cisplatin, at 5 µM

Structure (SMILES): CCC1(O)C(=O)OCc2c1cc1n(c2=O)Cc2cc3cc(O)ccc3nc2-1 (stereo not drawn)
- inhibition ([1]; at 0.5 µM, stronger effect = higher value): -23.8% (inactive)
- inhibition ([1]; measured here: combination with BGB IC20, at 0.005 µM): -39%
- inhibition ([1]; measured here: combination with BGB IC40, at 0.005 µM): -64.3%
- inhibition [1, 16]: -39.2%
- inhibition ([1]; measured here: combination with cisplatin, at 0.5 µM, stronger effect = higher value): -28.8%
- inhibition ([1]; measured here: combination with cisplatin, at 5 µM, stronger effect = higher value): 80.4%
- inhibition ([2]; BGB combo, at 5 µM): 96.2%
- inhibition ([2]; at 0.5 µM): 75% (inactive)
- inhibition ([2]; cisplatin combo, at 5 µM): 94.5%
- inhibition [2, 17]: 83.6%
- inhibition [2, 18]: 67.2%
- inhibition ([2]; single agent, at 5 µM): 96%
- inhibition ([3]; BGB IC20 combo, at 0.005 µM): -7.43%
- inhibition ([3]; BGB IC40 combo, at 0.005 µM): -6.67%
- inhibition ([3]; BGB IC40 combo, at 0.05 µM): 96.1%
- inhibition ([3]; at 0.5 µM): -15.7% (inactive)
- inhibition ([3]; cisplatin combo, at 0.05 µM): 96.4%
- inhibition ([3]; cisplatin combo, at 0.5 µM): -28.1%
- inhibition ([3]; cisplatin combo, at 5 µM): -59%
- inhibition ([3]; measured here: 5 uM single agent, at 5 µM): -24.3%
- inhibition ([4]; at 0.5 µM): 46% (inactive)
- inhibition [4, 16]: -11.8%
- inhibition [4, 19]: 91.8%
- inhibition [4, 20]: 84.6%
- inhibition ([5]; at 0.5 µM): 98% (active)
- inhibition ([5]; measured here: with BGB IC20, at 0.5 µM): 97.4%
- inhibition ([5]; measured here: with BGB IC20, at 5 µM): 98%
- inhibition ([5]; measured here: with cisplatin IC20, at 0.5 µM): 97.8%
- inhibition ([5]; measured here: with cisplatin IC20, at 5 µM): 99.5%
- inhibition ([5]; single agent, at 5 µM): 99.6%
- inhibition ([6]; at 0.5 µM): 43.5% (inactive)
- inhibition ([6]; measured here: combination with BGB at IC20, at 0.5 µM): 62.2%
- inhibition ([6]; measured here: combination with cisplatin at IC20, at 0.5 µM): 19%
- inhibition ([7]; at 0.5 µM): 98.3% (active)
- inhibition ([7]; measured here: combo with BGB at IC20, at 0.5 µM): 98%
- inhibition ([7]; measured here: combo with cisplatin at IC20, at 0.5 µM): 98.2%
- inhibition ([8]; at 0.5 µM): 83.6% (active)
- inhibition ([8]; measured here: inhibition with BGB combination, at 0.05 µM): 5.35%
- inhibition ([8]; measured here: inhibition with cisplatin combination, at 0.05 µM): 7.19%
- inhibition ([9]; at 0.5 µM): -2.53% (inactive)
- inhibition [9, 19]: 28.3%
- inhibition [9, 20]: 65.3%
- inhibition ([10]; at 0.5 µM): 65.8% (inactive)
- inhibition ([10]; measured here: BGB combination, at 0.5 µM): 59%
- inhibition ([10]; measured here: BGB combination, at 5 µM): 70.2%
- inhibition ([10]; measured here: cisplatin combination, at 0.5 µM): 63.8%
- inhibition ([10]; measured here: cisplatin combination, at 5 µM): 80.3%
- inhibition ([11]; BGB combination, concentration series, at 5 µM): 95.1%
- inhibition ([11]; at 0.5 µM): 89% (active)
- inhibition ([11]; cisplatin combination, concentration series, at 5 µM): 102%
- inhibition [12]: 73.4% (inactive)
- inhibition ([12]; measured here: combo with BGB IC20): 82.6%
- inhibition ([12]; measured here: combo with cisplatin IC20): 57.6%
- inhibition ([13]; at 0.5 µM): 1.31% (inactive)
- inhibition ([13]; cisplatin combination, at 0.5 µM): 54.4%
- inhibition ([13]; cisplatin combination, at 5 µM): -68.1%
- inhibition ([13]; measured here: BGB IC40 combination 0.05 uM, at 0.05 µM): -44.1%
- inhibition ([13]; single agent, at 5 µM): -0.722%
- inhibition ([14]; at 0.5 µM): 24% (inactive)
- inhibition ([14]; cisplatin combo, at 5 µM): 79.3%
- inhibition ([14]; measured here: BGB IC40 combination, at 0.05 µM): -9.73%
- inhibition [14, 19]: 24.7%
- inhibition ([14]; single agent, at 5 µM): 49.8%
- inhibition ([15]; at 0.5 µM): 74.6% (inactive)
- inhibition [15, 17]: 87.6%
- inhibition [15, 18]: 67.5%
- inhibition ([15]; single agent, at 0.05 µM): 14.1%
- inhibition ([15]; single agent, at 5 µM): 99.4%
